# Laboratory results reported in PubChem BioAssay AID1508624 (National Center for Advancing Translational Sciences (NCATS), 2021).
# In all, about 48,000 compounds went through this assay and about 120 (0.25%) were called active. About 4% were inconclusive and are not listed. Calls come from the whole dose curve; as a rule, active = well fitted activation curve with a large enough effect; inconclusive = small, poorly fitted or top-dose-only effect, or another doubt; inactive = no such curve, though single readings can be large or run the other way. The list comes from a sample in which actives are over-represented; it also holds similar structures and randomly drawn compounds.
# Experiment: Primary qHTS for Identification of Small Molecule Activators of Huntingtin-Antisense Promoter Activity; note: nearly all actives have a fitted effect of over 55% in size
# Conditions: HEK293 HTT-AS promoter firefly luciferase reporter, 24 h; series mostly up to 57.5 µM; activity change, positive = activation: at the top concentration
# Outline: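 HEK293 cells carrying firefly luciferase reporters were seeded at 2,500 per well in Opti-MEM and cultured for 24 h. They were then treated with compounds at up to 57.5 uM final for 24 h at 37 degrees C before Dual-Glo luminescence readout.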
row,Structure (SMILES),"activity change, positive = activation"
1,COc1ccc(-c2nc3c4ccccc4n(CC(=O)Nc4ccc(C(C)=O)cc4)c(=O)n3n2)cc1,0.837% (inactive)
2,CCCC(=O)Nc1cc(C(=O)NCc2ccc(OC)cc2)ccc1S(=O)(=O)c1ccc(Cl)cc1,1.22% (inactive)
3,Cc1c(-c2nsc(NC(=O)c3cccc(Cl)c3)n2)nnn1-c1ccccc1C(F)(F)F,-85.6% (inactive)
4,COc1ccc(NC(=O)CCCc2nnc3n(CCC(C)C)c(=O)c4sccc4n23)c(OC)c1,-3.2% (inactive)
5,CCC(=O)N1c2ccccc2CC1C(=O)N1CCN(c2ccccc2F)CC1 (stereo not given),-5.95% (inactive)
6,CCn1c(C)c(C)c2cc(C(=O)N3CCN(c4cccc(C)c4C)CC3)ccc21,-13.7% (inactive)
7,COCCCNC(=O)c1ccc(NC(=O)c2nsc3ccccc23)cc1,-39% (inactive)
8,CCSc1nnc2c(n1)OC(c1ccc(OCC(=O)O)cc1)Nc1ccccc1-2 (stereo not given),1.7% (inactive)
9,Cc1cc2c(cc1S(=O)(=O)CCC(=O)Nc1ccc(OC(F)(F)F)cc1)OCC(=O)N2,-17.4% (inactive)
10,O=C(NCc1ccccc1)C(=O)NCC(c1ccco1)S(=O)(=O)c1ccc(Cl)cc1 (stereo not given),-27.8% (inactive)
11,COc1cccc(-n2ccn(CC(=O)NCc3ccc(C)cc3)c(=O)c2=O)c1,-4.99% (inactive)
12,O=C(Nc1cc(-c2nc3ccccc3o2)ccc1Cl)c1cc([N+](=O)[O-])ccc1N1CCOCC1,4.83% (inactive)
13,CCOC(=O)c1oc2ccc(S(=O)(=O)n3nc(-c4ccccc4OC)cc3N)cc2c1C,-34% (inactive)
14,Cc1ccc(Cl)cc1N1CCN(C(=O)c2cn(C)c3ccc(S(=O)(=O)N(C)C4CCCCC4)cc3c2=O)CC1,0.244% (inactive)
15,CCCN(CCC)C(=O)C(Cc1ccccc1)NS(=O)(=O)c1ccc2c(c1)c(=O)n(C)c(=O)n2C (stereo not given),-13.7% (inactive)
16,CSc1nc(Nc2ccc(F)cc2)cc(-c2ccccc2)n1,-31.3% (inactive)
17,CCOc1ccc(/C=C(\C#N)c2nc3ccccc3c(=O)[nH]2)cc1OC,-7.49% (inactive)
18,CCOC(=O)c1ccc(NC(=O)CC2C(=O)N(c3ccccc3)C(=O)N2Cc2cccs2)cc1 (stereo not given),-8.82% (inactive)
19,COc1ccccc1N1CCN(C2C(=O)c3ccccc3N2C(C)=O)CC1 (stereo not given),-15.5% (inactive)
20,CCc1ccc(C2C(C(=O)Nc3ccccc3)=C(C)Nc3c(C(=O)Nc4ccc(C)cc4)cnn32)cc1 (stereo not given),-28.5% (inactive)
21,COc1cccc(CNC(=O)Cn2ncn3c(cc4ccccc43)c2=O)c1,4.19% (inactive)
22,COc1ccc(CNS(=O)(=O)c2cc3c4c(c2)CCN4C(=O)CC3)cc1,-21.3% (inactive)
23,Cc1cccc(C(=O)N2CCc3cc(CNC(=O)Cc4ccc(F)cc4)ccc32)c1,-43.4% (inactive)
24,CCCCOc1ccc(C(=O)Nc2cccc(-c3nc4ccccc4o3)c2C)cc1,-12.4% (inactive)
25,COc1ccccc1N1CCN(c2ncnc3onc(-c4ccc(F)cc4)c23)CC1,-11.1% (inactive)
26,NCC[C@H](O)C(=O)N[C@@H]1C[C@H](N)[C@@H](O[C@H]2O[C@H](CN)[C@@H](O)[C@H](O)[C@@H]2O)[C@H](O)[C@@H]1O[C@H]1O[C@H](CO)[C@@H](O)[C@H](N)[C@@H]1O,"-2.89% [at 0.74 µM, percent change from vehicle, -100% = no light] (inactive)"
27,COc1ccc(-c2nnc(SCC(=O)Nc3ccccc3C)o2)cc1OC,-4.55% (inactive)
28,Fc1ccc(CN2CCc3nc(Nc4ccccc4)ncc3C2)cc1F,-11.7% (inactive)
29,CC(=O)c1ccc(NC(=O)c2nc3nc(C)cc(C(F)F)n3n2)cc1,-1.75% (inactive)
30,CC1CCCN(S(=O)(=O)c2ccc3[nH]c(=O)cc(C(=O)NCCc4ccc(Cl)cc4)c3c2)C1 (stereo not given),-9.89% (inactive)
